Results reported in the supplement of paper PMC6555819.

Tests used:
Assay in all cases: PBM binding z-score (relative to random genomic background probes); higher = stronger binding; sequences stand for … in GC…GCGATTGACAGCGTAGAATGAAGG
[1] = tested on: FXR:RXRa (NR concentration 270 nM, RXRa partner concentration 90 nM)
How it was run: (§1)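 Scanned fluorescence from custom Agilent 4×180K protein-binding microarrays was regression-normalized. Binding z-scores use random background probes as reference. Ligand-free nuclear receptor dimers were incubated on the arrays for 1 h and detected with antibodies against each partner (one per run).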

[2] = tested on: LXRa:RXRa (NR concentration 270 nM, RXRa partner concentration 90 nM)
How it was run: as §1

[3] = tested on: LXRa homodimer (NR concentration 270 nM)
How it was run: as §1

[4] = tested on: LXRb:RXRa (NR concentration 270 nM, RXRa partner concentration 90 nM)
How it was run: as §1

[5] = tested on: LXRb homodimer (NR concentration 270 nM)
How it was run: as §1

[6] = tested on: PPARa:RXRa (NR concentration 270 nM, RXRa partner concentration 90 nM)
How it was run: as §1

[7] = tested on: PPARg:RXRa (NR concentration 180 nM, RXRa partner concentration 90 nM)
How it was run: as §1

[8] = tested on: PPARg:RXRa 270nM:90nM, anti-RXR (NR concentration 270 nM, RXRa partner concentration 90 nM)
How it was run: as §1

[9] = tested on: PPARg:RXRa 30nM:10nM, anti-RXR (NR concentration 30 nM, RXRa partner concentration 10 nM)
How it was run: as §1

[10] = tested on: PPARg:RXRa 90nM:30nM, anti-RXR (NR concentration 90 nM, RXRa partner concentration 30 nM)
How it was run: as §1

Sequence	PBM binding z-score [1]	PBM binding z-score [2]	PBM binding z-score [3]	PBM binding z-score [4]	PBM binding z-score [5]	PBM binding z-score [6]	PBM binding z-score [7]	PBM binding z-score [8]	PBM binding z-score [9]	PBM binding z-score [10]
TTACCAAGGTGAAGGTCGGTGATCCCTCTGTAGA	0.881	0.952	-0.494	0.467	-0.916	2.14	2.65	3.05	1.65	2.96
ACTATTAGTTGACTTAGGGAAACCGATACGACGC	0.197	0.155	0.512	0.0262	0.742	-0.255	0.843	0.171	0.193	0.259
ATGTCTAGGTAAAGATAGTTCAGTGAATGCAAAT	0.0456	4.09	0.552	0.617	0.0209	0.376	0.701	0.217	0.312	0.184
TAGCCTAGGTCATGCGGGCCAGTATCGTGTCGGC	3.99	3.03	0.667	1.41	-0.226	3.06	1.67	2.29	0.00483	1.36
AGAATGAGGTTACCAAACATCAGGGAAACGCTTG	2.02	2	-0.389	1.31	-0.323	3.21	2.42	2.19	1.04	1.8
AATACAGGGTCATTGTAGGCCAGAGTACGCACAG	7.11	6.93	3.2	5.09	1.47	5.93	6.15	5.54	2.4	4.29
TCGAGTAGGTTAGGGGCCTTCAGAATGGCGTCGA	-0.193	-0.323	-0.797	-0.221	-0.986	0.54	0.638	2.19	0.926	2.03
CCGACCGGGGCAAAGGTTACCATACTCAGTACGA	2.32	2.1	0.433	2.47	-1.02	4.89	8.71	7.68	6.28	7.92
AGTCAAAGTTCACCAGGTAACGTAAGATTCAGCT	6.31	5.59	3.52	3.85	1.05	5.19	6.96	6.68	3.83	6.1
TAGCCTAGGTCATTGGGCCAGTATCGTACGCATC	4.61	3.37	0.842	2.55	0.185	3.85	3.26	3.52	0.601	2.34
AGAACTAGGGCAATGAGTTGATAGCACGGGTGGC	-0.0132	-0.254	-0.285	-0.631	-0.61	2.48	4.11	3.2	1.29	2.41
CCTATTAGTTGACCATAAGGGCCACCGAAGCTCG	0.118	0.041	0.365	0.0156	0.659	0.169	0.368	0.219	0.231	0.304
AACTCTAGGTAACCAAGTTCAGTGAATGCCGAAC	0.211	0.537	0.474	0.24	0.213	0.878	0.528	0.367	-0.222	0.0109
GATACAGGGTCAAGACCAGAGTACGCGTATTGAT	6.27	3.79	0.0908	3.63	0.0748	5.37	5.25	4.91	1.75	3.56
GATACAGGGTCAGCCAGAGGCCAGAGTATGGAAA	4.61	2.94	-0.284	2.56	-0.975	4.69	4.13	3.7	0.98	2.28
CAAACTAGGTCACCGGAAGGTCAATGTCCGCATG	5.97	5.52	3.83	4.64	1.09	6.05	9.44	7.81	5.6	7.57
AGAATGAGGTTATACGTAGATCAGTGAAGAAAGT	1.96	1.82	0.00702	1.51	0.326	2.96	1.92	2.13	0.914	1.38
CCTTAAGGGTCAAGGTTATAGCACGGGTGGTACG	7.56	5.38	1.06	4.67	0.683	5.86	5.81	5.97	2.96	4.78
TCTGCTAGGTCGGTTGGTCAGCTAACGAGCTGCC	-1.29	-0.709	-0.834	-0.284	0.368	0.029	-1.04	0.448	0.962	0.78
GCTTGTAGCTCAAGGTTAAGAAAGACTAAGCTAA	-0.0638	0.559	-0.361	0.165	-0.751	0.893	-0.394	0.557	-0.472	0.243
GCATATAGGTAATACAAGGTGAAGGTCCGATTGT	0.87	1.46	0.0259	0.247	-0.268	1.09	1.25	1.12	0.453	0.748
GATACAGGGTCAAAGCCAGAGTACGCGTATTGAT	7.15	4.59	0.214	3.97	0.158	5.59	5.42	5.39	2.26	4.25
CCTCCTGGGCCAAAAAGGTCATTGATGCCGATAA	3.19	3.89	2.81	4.12	0.202	4.47	0.997	2.63	0.448	1.63
GCTGCTAGGTCAACTTATGGTCAGCTAAAGCTCG	4.49	2.98	0.539	2.52	0.4	3.87	2.95	3.14	0.913	2.31
CCTAGCAGGCCAGGGTCACTTAAGCATTTCGCTT	1.75	1.64	-0.562	1.91	-1.39	2.77	0.597	1.54	-0.349	0.831

Sequence	PBM binding z-score [1]	PBM binding z-score [2]	PBM binding z-score [3]	PBM binding z-score [4]	PBM binding z-score [5]	PBM binding z-score [6]	PBM binding z-score [7]	PBM binding z-score [8]	PBM binding z-score [9]	PBM binding z-score [10]
CCTACTGGGCCTCGAAAGGTCATTGATTCAGTGA	3.05	3.94	4.13	3.74	0.187	4.05	1.44	2.98	0.556	1.97
ATCGAGAGGTCGAGGTGAGTATAGAGAAAGGGAA	2.84	2.37	-0.153	1.78	-0.102	3.68	2.19	2.16	0.414	1.15
ATCTCTAGGTAACAAGTTCAGTGTAAGAGAGGAC	0.924	0.672	0.835	0.727	1.14	1.52	1.37	2.11	0.896	1.48
GCGAGCAGGCCATTTGGGTCACTCAATGACGGGC	0.039	-0.0343	-0.692	0.145	-1.06	1.37	0.6	0.408	-0.542	0.0983
CCTAGCAGGCCAGGGTCACTGAAGCATTTCGCTT	2.08	1.76	-0.679	2.1	-1.29	3.35	0.613	1.95	-0.0383	1.16
TATACAGGGTCAAAGGCCAGCGTACGAATGTCGA	7.47	6.28	2.26	4.8	2.36	6.28	8.39	7.25	5.73	7.51
TCTAGTTGGTCACGGAGGTCACAGACGACGGGTA	3.38	3.46	1.88	3.32	0.321	4.34	3.91	4.32	3.41	3.8
ATCTCTATGTAACAAGTTCAGTGAAAGAGAGGAC	-0.00461	0.0801	0.289	0.189	0.769	0.267	0.597	0.532	0.31	0.575
AGTAAAAGTTCAGGACGAGGTAACGTAAAGCACG	3.83	3.28	1.42	1.75	0.493	2.63	1.81	2.14	0.671	1.29
CGTCCACGGTCATAGGAGGTCAGTGAAGACAGAT	2.58	4.52	2.1	2.15	-0.643	2.16	0.881	0.977	-0.0793	0.32
GGAACGAGGGCAAGTTGATAGAAGAGTTTGATGG	0.705	0.396	-0.176	0.213	-0.242	1.41	1.29	0.969	0.173	0.351
ATCTCTAGTTAAAGATAGTTCAGTGAATGCAAAT	0.285	1.29	0.86	0.823	0.612	0.58	0.585	0.484	0.404	0.51
CCAGACAGGTGAAAGGTACCTCAGTCTGGTACGC	-0.0455	0.27	-0.338	0.286	-0.978	2.28	3.4	4.94	2.26	4.17
TCTAGCAGGCCCGAGGGTCACTCAAGAGGTACGG	0.726	0.983	-0.649	1.04	-1.35	1.96	0.501	1.33	1.57	1.42
CTCGAAGGGTCGTGCTCAGGTGAGTATACCAAAC	2.01	1.45	-0.37	1.52	-0.487	2.89	0.441	1.12	-0.0599	0.72
CGTCAAAGATCAACTAAGGTAACGTAAAGCACGC	1.52	0.952	0.0696	0.635	-0.0274	1.19	0.897	0.957	0.274	0.711
GCTGCTGGGTCAGGTTGGTCAGCTAACGGGTACG	0.641	0.222	-0.341	0.236	-0.403	1.32	0.104	0.429	-0.561	0.0436
CGTCCTAGGTCAAAGGTCAGTGAAGAGATGACGG	7.08	5.88	2.24	5.52	0.881	6.8	11	9.26	9.03	10.2
TCTAGTTGGTCACGGAGGTCATACACGACGGGTA	3.53	3.79	3.37	3.52	0.955	3.92	3.08	3.93	3.65	3.86
GATACTGGGTCAGCTAGAGGCCAGAGTATGGAAA	0.906	0.796	-0.487	0.388	-0.812	2.91	3.87	3.8	0.981	2.65
ATCGAAGGGTCGAGGTGAGTATAGAGAAAGGGAA	1.41	1.24	0.0219	1.19	0.389	2.62	1.49	1.28	0.548	0.905
ACTTACGGGTCAACAAGGTTATAGCACGCGTATA	6.88	4.7	0.809	4.4	1.05	6.09	5.69	5.32	2.2	4.02
ATATGAAGGTTACATCCGGGTCATTCAGGCTATG	2.82	4.87	1.86	3.51	0.71	3.69	2.35	2.52	1	1.58
TCTGCTAGGTCAGTTTGTCAGCTAACGAGCTGCC	0.772	0.567	-0.461	0.457	0.977	1.03	-0.179	1.12	1.38	1.4
